This is part of a sample that, as a whole, favours compounds with a hit. Of some 83,000 tested, about 20% had one in any assay.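 Growth was measured after 48 h exposure to one concentration of compound in 96-well plates. Values under 10 count as active.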 Values without a mark were called inactive. The source made the active and inactive calls.
Columns and labels:
Test in all cases: NCI-60 one-dose screen, 48 h (100 = growth as untreated, 0 = no growth, -100 = all killed)
Conditions in all cases: 10 µM unless noted
NCI-H23 lung = system: NCI-H23 lung
NCI-H226 lung = system: NCI-H226 lung
NCI-H322M lung = system: NCI-H322M lung
HOP-62 NSCLC = system: HOP-62 NSCLC
NCI-H460 lung = system: NCI-H460 lung
HOP-92 NSCLC = system: HOP-92 NSCLC
NCI-H522 lung = system: NCI-H522 lung
A549/ATCC NSCLC = system: A549/ATCC NSCLC
786-0 renal = system: 786-0 renal
COLO 205 colon = system: COLO 205 colon

Structure (SMILES) | growth (NCI-H23 lung) | growth (NCI-H226 lung) | growth (NCI-H322M lung) | growth (HOP-62 NSCLC) | growth (NCI-H460 lung) | growth (HOP-92 NSCLC) | growth (NCI-H522 lung) | growth (A549/ATCC NSCLC) | growth (786-0 renal) | growth (COLO 205 colon)
CC[C@H](Nc1nc(C)nc(N)c1C#N)c1nc2cccc(NCc3ccc(C(=O)NO)cc3)c2c(=O)n1-c1ccccc1 | -17.5% (active) | -3.97% (active) | 24.5% | 10.1% | 2.36% (active) | -1.54% (active) | -36.4% (active) | -31% (active) | 5.71% (active) | 0.926% (active)
C#CC[C@@H]1C[C@]2(C)[C@H]3CC[C@@H]4[C@H]5C(C(=C)C)CC[C@]5(C(=O)NCCN(CCN)CCN)CC[C@@]4(C)[C@]3(C)CC[C@H]2C(C)(C)[C@H]1OC(C)=O (stereo not given in full) | 77.3% | 65.9% | 71.4% | 83.3% | 81.8% | 66.3% | 61.7% | 53.4% | 90.3% | 69.3%
O=C1Cc2c([nH]c3ccc([N+](=O)[O-])cc23)-c2ccccc2N1 | 2.05% (active) | 27.1% | 18.3% | 17.8% | 6.76% (active) | -17.1% (active) | 0.987% (active) | 18.5% | 7.56% (active) | -58.1% (active)
Cc1ccc(NC(=O)c2nc(S(C)(=O)=O)oc2-c2ccc(F)cc2)cc1Nc1ccc2ncn(C)c(=O)c2c1 | 60.4% | 85.2% | 108% | 100% | 83.6% | 108% | -7.9% (active) | 102% | 78.8% | -8.69% (active)
NC(=S)N/N=C(/c1cccs1)C1CC1 | 101% | 90.5% | 93% | 91.8% | 106% | 107% | 87.4% | 63.6% | 105% | 105%
C/C(CC(=O)NNc1ccc([N+](=O)[O-])cc1)=N\Nc1ccc([N+](=O)[O-])cc1 | 87.5% | 96.2% | 71.7% | 83% | 27.9% | 90.5% | 60.8% | 56.1% | 55.3% | 48.8%
COc1cc(Cn2c(-c3ccccc3)cc3c2-c2oncc2CC3)cc(OC)c1OC | 48.4% | 51% | -13.2% (active) | 39% | 9.75% (active) | 28% | 5.31% (active) | 23.9% | 32.7% | 14.5%
CCCCN(CCCC)CCCN=c1nc2c(c(N)n1-c1ccccc1)c(=S)n(-c1ccccc1)c(=S)n2-c1ccccc1 | -56.3% (active) | -82.5% (active) | -57.8% (active) | -99.6% (active) | -95.7% (active) | -66.9% (active) | -54.8% (active) | -38.4% (active) | -100% (active) | -74.1% (active)
CCN(CC)CCCNc1cccc2c(C)cc(OC)nc12 | 90.5% | 91% | 93.6% | 98.8% | 100% | 58.4% | 87.5% | 94.8% | 94.6% | 87.4%
CNC(=O)c1cc(Oc2ccc(NC(=O)c3nc(S(C)(=O)=O)sc3-c3ccc(F)cc3)cc2)ccn1 | 94.8% | 101% | 28.2% | 94.9% | 84.7% | 138% | 53.4% | 94.8% | 98.3% | 69.1%
Cc1nn(-c2ccc(Cl)cc2)c(=O)n1CCN1CCOCC1 | 64.5% | 79.4% | 92.3% | 33.8% | 41.7% | 30.1% | 69% | 56.4% | 59.4% | 107%
Nc1c(C(=O)c2ccc(Br)cc2)sc2nc3c(cc12)CCCC3 | 97.4% | 92.2% | 101% | 98.6% | 103% | 89.2% | 43.1% | 96.8% | 98.2% | 104%
COc1ccc2nc(NC(=O)/C(=C/c3cc(OC)c(OC)c(OC)c3)c3ccc(OC)c(OC)c3)sc2c1 | 93.2% | 80.2% | 82.5% | 87.8% | 111% | 74.3% | 78.1% | 85.6% | 100% | 104%
CCCCn1c(C)nc2ccc(Nc3nc(Cl)nc4nc[nH]c34)cc21 | 75.3% | 62.4% | 82.5% | 66.1% | 70.9% | -11.2% (active) | 73.2% | 81.4% | 55.4% | 86.8%
Nc1ccc(C(OC(=O)c2cc3ccccc3c(Cc3c(O)c(C(=O)OC(c4ccc(N)cc4)(c4ccc(N)cc4)c4ccc(N)cc4)cc4ccccc34)c2O)(c2ccc(N)cc2)c2ccc(N)cc2)cc1 | 9.92% (active) | 30.8% | 3.77% (active) | 6.24% (active) | 1.82% (active) | -6.69% (active) | 9.97% (active) | 10.7% | 23.5% | -83.7% (active)
COc1ccc(/C(=C\c2ccc3c(c2)OCO3)C(=O)Nc2nc3ccc(F)cc3s2)cc1OC | 93.2% | 87.1% | 87.3% | 92.8% | 105% | 93.6% | 94.2% | 99.7% | 92.1% | 106%
COc1ccc(/C=C/C(=O)c2ccc(NC(=O)CSc3nnc(-c4ccc(OC)cc4)n3-c3ccccc3)cc2)cc1 | 99.2% | 99.2% | 103% | 101% | 107% | 106% | 91.4% | 80.2% | 102% | 107%
CCCc1n(Cc2ccc3ccccc3n2)cc[n+]1Cc1ccc2ccccc2n1 | 13% | 38% | 72.1% | 51.7% | 34.2% | 16% | 22.8% | 62.8% | 85.3% | -43% (active)
CC(C)N1CCN(c2ccncc2S(=O)(=O)N2CCN(C)CC2)CC1 | 96.8% | 89.7% | 123% | 106% | 102% | 108% | 92.7% | 101% | 98.6% | 105%
CC1C2CCC(C2)C1COCCOCCO (stereo not given) | 107% | 104% | 109% | 108% | 112% | 105% | 96% | 92% | 104% | 121%
COc1cccc(Cn2c(-c3nonc3NC(C)=O)nc3ccccc32)c1 | 39.8% | 60.9% | 33.7% | 38.9% | 20.7% | 29.6% | -20.6% (active) | 41.4% | 45.8% | 23.8%
C#CC[C@@H]1C[C@]2(C)[C@H]3CC[C@@H]4[C@H]5C(C(=C)C)CC[C@]5(C(=O)NCCCCCCCCN)CC[C@@]4(C)[C@]3(C)CC[C@H]2C(C)(C)[C@H]1OC(C)=O (stereo not given in full) | 97.3% | 95.6% | 101% | 103% | 16.3% | 70.6% | 88.1% | 93.3% | 85.1% | 86%
O=C1c2ccccc2C2N1CCC1CCc3ccccc3N12 (stereo not given) | 99.5% | 90.2% | 85.4% | 108% | 104% | 73.6% | 84.8% | 99.1% | 99.7% | 112%
O=c1[nH]c2ccccc2n2cc3cccnc3c12 | 77.5% | 64.2% | 116% | 68.7% | 37.3% | 83.6% | 57.6% | 83.5% | 71.1% | 70%
C=CCn1c(SCC(=O)Nc2ccc(C(=O)/C=C/c3ccc(Cl)cc3)cc2)nnc1-c1ccc(Cl)cc1 | 82.8% | 83.1% | 110% | 78.2% | 99.5% | 91% | 68.4% | 73.8% | 93.9% | 98.3%
COc1ccc2c(c1)N(CCO)C1=C(C(=O)OC1)C2c1cccc(Br)c1 (stereo not given) | 29.2% | -5.22% (active) | 29% | 29.4% | 2.07% (active) | 42.7% | -19.2% (active) | 16.4% | 21.4% | -47.2% (active)

Source: PubChem BioAssay (NCI)
